Source: PubChem
A selection: hits, their analogues and other compounds. The true share with any hit is near 2.4%.
POLK inh = inhibitors of human DNA polymerase kappa. Q9UBT6. 0.53% of 400,000 active. purified Pol kappa, fluorescent DNA synthesis assay, 10 min. Potency, µM (highest dose often 107 µM), for inactives: top-dose activity, negative = inhibition, usual class: inhibitors; further: on the % scale 0 is the no-effect control and ±100 the full control effect
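50 nM final substrate added after 15 min RT preincubation of 10 nM Pol kappa with compound; fluorescence read at 0 and 10 min.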
POLB inh = inhibitors of human DNA polymerase beta. P06746. Pol beta primer extension/strand displacement, fluorescence kinetic. Potency, µM (doses to about 114 µM), for inactives: top-dose activity change, negative = inhibition, actives largely listed as inhibitors. 1.3% of 340,000 active; further: on the % scale 0 is the no-effect control and ±100 the full control effect
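Human Pol beta at 10 nM; strand-displacement substrate 50 nM final. Compound exposure 15 min at room temperature before start, reaction 10 min at room temperature.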
POLH inh = DNA polymerase eta (human) inhibition | Q9Y253 | recombinant Pol eta, fluorescent DNA replication assay | Potency, µM (titrated, usually from 114 µM), for the others: top-dose activity change, negative = inhibition, most hits filed as inhibitors | 1.2% of 390,000 active; further: on the % scale 0 is the no-effect control and ±100 the full control effect
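Pol eta (10 nM) was preincubated with compounds for 15 min at room temperature, after which fluorescent replication substrate (50 nM final) was added to start the reaction. Fluorescence was read kinetically at 0 and 10 min.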
WRN inhibitor = WRN helicase (human) inhibition; WRN helicase unwinding, fluorescent forked duplex, kinetic; Potency, µM (highest dose often 114 µM), for the others: at the highest dose activity change, negative = inhibition, usual class: inhibitors; 0.46% of 360,000 active; AID 651768; further: on the % scale 0 is the no-effect control and ±100 the full control effect; nearly all actives have a fitted effect of over 55% in size
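Kinetic red-fluorescence monitoring (525/598 nm) tracks WRN helicase activity after 100 nM fluorophore-quencher forked duplex and 2 mM ATP are added to 20 nM enzyme pretreated 15 min at room temperature with compound.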
FEN1 inh = blocks human flap endonuclease 1; P39748; Recombinant FEN1 flap cleavage, fluorescence, 15 min; Potency, µM (top dose mostly 114 µM), inactives show top-dose activity change, negative = inhibition, usual class: inhibitors; 0.35% of 390,000 active; AID 588795; further: on the % scale 0 is the no-effect control and ±100 the full control effect; nearly all actives have a fitted effect of over 65% in size
Target sequence (P39748 whole entry, looked up): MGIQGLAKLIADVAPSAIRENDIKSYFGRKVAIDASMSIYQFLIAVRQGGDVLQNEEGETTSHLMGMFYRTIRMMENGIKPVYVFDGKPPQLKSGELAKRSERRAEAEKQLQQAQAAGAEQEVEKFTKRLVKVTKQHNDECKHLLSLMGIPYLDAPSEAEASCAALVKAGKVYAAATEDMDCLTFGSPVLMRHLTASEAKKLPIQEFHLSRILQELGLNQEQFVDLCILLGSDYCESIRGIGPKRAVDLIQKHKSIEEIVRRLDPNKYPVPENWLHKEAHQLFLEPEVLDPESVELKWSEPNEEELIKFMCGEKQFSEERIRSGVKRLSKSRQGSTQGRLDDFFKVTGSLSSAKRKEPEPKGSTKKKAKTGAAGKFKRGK
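Nuclease activity of 10 nM FEN1 was measured after 15 min of room-temperature exposure to titrated compounds, by adding 50 nM flap substrate and reading plates at 0 and 15 min.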
POLI inh = inhibitors of human DNA polymerase iota; Q9UNA4; Pol iota fluorescent replication assay, 10 min; Potency, µM (doses to about 115 µM), without a hit: top-dose activity, negative = inhibition, most hits filed as inhibitors; 1% of 390,000 active; AID 588590
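Pol iota at 10 nM preincubated 15 min with compounds at room temperature; reaction started with fluorescent substrate, 50 nM final. Fluorescence read kinetically at 0 and 10 min; buffer-only wells as negative control.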
* hit, by the source's call; ? = inconclusive; · = not tested or not shown; [ ] = remark or other dose. The call rests on the fitted dose curve; in most records, active means well fitted curve in the direction sought with a large enough effect; inconclusive means small, poorly fitted or top-dose-only effect, or another doubt; inactive means no such curve, though single readings can be large; an effect the other way counts as inactive or inconclusive. Potency means the concentration at half of the fitted maximal effect.

SMILES	POLK inh	POLB inh	POLH inh	WRN inhibitor	FEN1 inh	POLI inh
COc1ccc(CCNC(=O)CCSCc2ccccc2Cl)cc1OC	5.0%[60.1 µM]	2.5%	-21.9%	·	-5.9%	-25.8%
CCCCn1c(NC(=O)c2ccco2)c(S(=O)(=O)c2ccc(C)cc2)c2nc3ccccc3nc21	-8.7%	?	-24.0%	?	-26.1%	42.6%
Cc1c(CN2CCCC(C)C2)c(O)n(CCO)c(=O)c1C#N (stereo not given)	-3.6%	?	-13.0%	-22.7%	4.4%	107.9%
O=Cc1c(-c2ccc(Cl)cc2)oc2ccc(O)cc12	?	·	44.7µM*	?	-17.6%	?
Nc1ccc(C(=O)O)c(O)c1	-12.8%	-13.0%	-13.4%	-8.7%	16.9%	-12.9%
CS(=O)(=O)N1CCC(C(=O)NCc2ccco2)CC1	-7.3%	4.2%	?	-2.7%[11.6 µM]	-0.7%	50.1µM*
CCc1oc2ccccc2c1C(=O)c1cc(Br)c(O)c(Br)c1	-17.9%	50.1µM*	-18.0%	-9.9%	1.8%	15.6%
O=C(NCc1ccco1)c1nn2c(C(F)(F)F)cc(-c3cccs3)nc2c1Br	-9.6%	89.1µM*	-15.3%	-37.9%	0.7%	5.1%
Cc1ccc(C)c(N/C(N)=N/c2nc(C)cc(C)n2)c1	2.9%	42.3%	-10.8%	45.4%	50.1µM*	21.9%
C#CCOCCOCCOCCNc1nc(N2CCN(C(=O)CCCCCCCCCCNC(=O)Cn3cc(C[C@@H](C)O)nn3)CC2)nc(N2CCN(C(=O)CCCCCCCCCCNC(=O)[C@H](CCCCN)n3cc(C[C@@H](C)CC)nn3)CC2)n1	-1.8%	·	?	?	50.1µM*	?
Cc1ccccc1OCC(=O)NNC(=O)c1ccc(-c2ccccc2)cc1	-19.8%	?	-2.2%	-23.9%	-0.1%	79.4µM*
CCOC(=O)c1c2c3c(cccc3[nH]c1=O)C(=O)c1ccccc1-2	0.3%	0.2%	?	-13.8%	-14.6%	41.3%
CCC(Cn1nnc2ccccc2c1=O)NC(=O)Nc1ccccc1Cl (stereo not given)	8.2%	30.0%	3.7%	·	8.6%	-26.1%
CCNc1ncc2nc(CCc3ccccc3)c(=O)n(-c3ccccc3)c2n1	-15.0%[60.1 µM]	·	·	·	·	·
Cc1ccccc1NC1=C/C(=N\S(=O)(=O)c2cccs2)c2ccccc2C1=O	-20.7%	26.0%	11.2µM*	-11.6%[57.1 µM]	-2.5%	3.16µM*
O=C(O)/C=C/c1ccc(S(=O)(=O)NCc2ccco2)cc1	-23.1%	-29.2%	35.5µM*	-4.6%[11.6 µM]	-9.4%	-21.7%
O=C(Nc1cccc(F)c1F)C1CCN(c2ncccn2)CC1	-4.7%	1.8%	-17.6%	·	-4.3%	13.3%
Cc1ccc(NC(=O)CN2C(=O)S/C(=C\c3cc(C)n(-c4cccc(C(=O)O)c4)c3C)C2=O)cc1	-6.9%	44.7µM*	56.2µM*	?	-17.8%	?
CC(=O)c1cccc(-n2c(CCC(=O)O)ccc2-c2cccs2)c1	-33.7%	?	?	?	-1.1%	50.1µM*
C=CCOc1c(/C=N\NC(N)=O)cccc1OC	-0.6%	47.4%	-1.9%	5.6%	14.0%	?
CC(C)(C)c1ccc(C(=O)N/C(=C\c2cccc([N+](=O)[O-])c2)C(=O)Nc2cccc(C(=O)O)c2)cc1	-9.7%	?	22.4µM*	?	?	62.0%
COc1ccc(/C=C2\SC(=N)N(c3nccs3)C2=O)cc1OC	-21.2%	?	?	-25.0%[57.1 µM]	79.4µM*	23.1%
Cc1nc2ccccn2c(=O)c1NC(=O)c1ccc(C(F)(F)F)cc1	-2.0%[60.1 µM]	-12.8%	-8.4%	·	-4.5%	-5.2%
O=C(Nc1cccc(Cl)c1)OCCOC(=O)Nc1cccc(Cl)c1	2.8%	·	-18.7%	-13.5%	-29.2%	-28.7%
Cc1cc(C)nc(NS(=O)(=O)c2ccc(NS(=O)(=O)c3ccc(C#N)cc3)cc2)n1	-3.3%	11.5%	-13.1%	-31.4%	5.2%	-7.0%
SMILES	POLK inh	POLB inh	POLH inh	WRN inhibitor	FEN1 inh	POLI inh
O=C(O)c1ccc(CSc2nc(-c3ccc(Cl)cc3)cc(C(F)(F)F)n2)cc1	-12.8%	89.1µM*	-7.1%	-30.8%	0.5%	?
Cc1ccc(OCCC(=O)NNC(=O)c2nn(C)c(=O)c3ccccc23)cc1	-7.6%	·	-19.2%	2.3%	-9.5%	15.5%
O=C(CCCl)Nc1cccc2cccnc12	-0.8%	·	·	·	22.0%	?
Cc1nc2cc(N)ccc2n1-c1ccccc1	-18.3%	0.1%	-9.9%	10.2%	-19.7%	43.6%
CCCCNC(=O)CSc1nc2ccccc2c(=O)n1CCNC(C)=O	-8.0%	1.1%	-13.3%	3.3%	-2.9%	-41.0%
Cc1ccc(NC(=O)CN(C)C(=O)Cn2ncc(Cl)c(Cl)c2=O)cc1	-16.1%	?	?	?	-5.7%	44.7µM*
C(=C\c1ccnc2ccccc12)/c1ccc2c(c1)OCO2	4.0%	·	·	·	-10.5%	13.0%
CCCn1cc(S(=O)(=O)c2cc(C)ccc2C)c(=O)c2cc(F)c(N3CCCCCC3)cc21	-13.6%	-0.3%	-17.3%	·	-16.4%	?
COC(=O)/C=C\C(C#N)(C#N)N=Cc1ccc(OC)cc1	-17.2%	·	-5.1%	56.2µM*	-2.8%	10.9%
Nn1cnnc1N/N=C/c1ccc(F)cc1	5.9%	-5.3%	-13.3%	2.3%[11.6 µM]	?	15.8µM*
COc1cccc(NC(=O)CSc2nccn2Cc2ccc3c(c2)OCO3)c1	-8.9%[60.1 µM]	31.7%	·	·	-22.9%	-6.9%
CC(=O)Nc1cc(NC(C)=O)cc(C(=O)N2CCCC3CCCCC32)c1 (stereo not given)	79.4µM*	?	22.4µM*	?	-19.7%	14.1µM*
CC(=O)N1CCc2c(sc(NC(=O)c3ccc([N+](=O)[O-])o3)c2C(N)=O)C1	·	·	50.1µM*	-11.7%	·	·
CC(=O)Oc1ccc2nonc2c1OC(C)=O	3.16µM*	·	·	·	10µM*	3.55µM*
CC(=O)NCCn1c(SCC(=O)NCc2ccco2)nc2ccccc2c1=O	-9.7%	26.5%	-6.6%	-5.9%	-5.2%	3.2%
